Measurements published in ChEMBL document CHEMBL2218924, “A broad activity screen in support of a chemogenomic map for kinase signalling research and drug discovery” (Biochem J, 2013).

Legend:
[1] = biological target: T1, Serine/threonine-protein kinase 17A (Homo sapiens) (UniProt Q9UEE5); conditions: at 1 µM
T1 sequence (whole entry): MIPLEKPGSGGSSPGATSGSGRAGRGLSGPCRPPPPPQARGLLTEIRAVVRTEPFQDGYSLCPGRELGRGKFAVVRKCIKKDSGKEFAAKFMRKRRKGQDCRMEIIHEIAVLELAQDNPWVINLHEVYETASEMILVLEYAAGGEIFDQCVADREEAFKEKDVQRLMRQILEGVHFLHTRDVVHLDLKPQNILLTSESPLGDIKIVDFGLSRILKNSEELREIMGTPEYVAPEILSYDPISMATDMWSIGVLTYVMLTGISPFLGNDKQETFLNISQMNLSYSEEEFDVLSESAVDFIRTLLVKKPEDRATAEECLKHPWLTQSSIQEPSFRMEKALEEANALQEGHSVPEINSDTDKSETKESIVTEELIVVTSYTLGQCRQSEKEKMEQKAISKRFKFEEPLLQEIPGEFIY

[2] = biological target: T1, Serine/threonine-protein kinase 17A (Homo sapiens); conditions: at 10 µM
[3] = biological target: T2, Dual specificity tyrosine-phosphorylation-regulated kinase 2 (Homo sapiens) (UniProt Q92630); conditions: at 1 µM
T2 sequence (whole entry): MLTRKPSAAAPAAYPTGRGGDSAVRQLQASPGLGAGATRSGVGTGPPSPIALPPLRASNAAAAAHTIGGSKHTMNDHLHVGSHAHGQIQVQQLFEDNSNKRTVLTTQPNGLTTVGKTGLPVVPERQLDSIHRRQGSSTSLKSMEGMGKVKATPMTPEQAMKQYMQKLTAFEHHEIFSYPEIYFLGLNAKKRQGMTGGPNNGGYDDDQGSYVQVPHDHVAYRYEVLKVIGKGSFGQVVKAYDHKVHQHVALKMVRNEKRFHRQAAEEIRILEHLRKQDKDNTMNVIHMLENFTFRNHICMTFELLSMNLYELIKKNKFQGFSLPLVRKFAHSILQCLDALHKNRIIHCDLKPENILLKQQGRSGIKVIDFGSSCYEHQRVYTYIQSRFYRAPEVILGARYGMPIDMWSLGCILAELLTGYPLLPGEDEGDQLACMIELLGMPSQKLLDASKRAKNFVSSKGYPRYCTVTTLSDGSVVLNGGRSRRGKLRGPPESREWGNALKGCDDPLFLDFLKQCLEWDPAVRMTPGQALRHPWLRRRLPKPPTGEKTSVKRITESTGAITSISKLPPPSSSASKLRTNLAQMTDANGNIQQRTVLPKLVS

[4] = biological target: T2, Dual specificity tyrosine-phosphorylation-regulated kinase 2 (Homo sapiens); conditions: at 10 µM
[5] = biological target: T3, Ephrin type-A receptor 1 (Homo sapiens) (UniProt P21709); conditions: at 1 µM
T3 sequence (whole entry): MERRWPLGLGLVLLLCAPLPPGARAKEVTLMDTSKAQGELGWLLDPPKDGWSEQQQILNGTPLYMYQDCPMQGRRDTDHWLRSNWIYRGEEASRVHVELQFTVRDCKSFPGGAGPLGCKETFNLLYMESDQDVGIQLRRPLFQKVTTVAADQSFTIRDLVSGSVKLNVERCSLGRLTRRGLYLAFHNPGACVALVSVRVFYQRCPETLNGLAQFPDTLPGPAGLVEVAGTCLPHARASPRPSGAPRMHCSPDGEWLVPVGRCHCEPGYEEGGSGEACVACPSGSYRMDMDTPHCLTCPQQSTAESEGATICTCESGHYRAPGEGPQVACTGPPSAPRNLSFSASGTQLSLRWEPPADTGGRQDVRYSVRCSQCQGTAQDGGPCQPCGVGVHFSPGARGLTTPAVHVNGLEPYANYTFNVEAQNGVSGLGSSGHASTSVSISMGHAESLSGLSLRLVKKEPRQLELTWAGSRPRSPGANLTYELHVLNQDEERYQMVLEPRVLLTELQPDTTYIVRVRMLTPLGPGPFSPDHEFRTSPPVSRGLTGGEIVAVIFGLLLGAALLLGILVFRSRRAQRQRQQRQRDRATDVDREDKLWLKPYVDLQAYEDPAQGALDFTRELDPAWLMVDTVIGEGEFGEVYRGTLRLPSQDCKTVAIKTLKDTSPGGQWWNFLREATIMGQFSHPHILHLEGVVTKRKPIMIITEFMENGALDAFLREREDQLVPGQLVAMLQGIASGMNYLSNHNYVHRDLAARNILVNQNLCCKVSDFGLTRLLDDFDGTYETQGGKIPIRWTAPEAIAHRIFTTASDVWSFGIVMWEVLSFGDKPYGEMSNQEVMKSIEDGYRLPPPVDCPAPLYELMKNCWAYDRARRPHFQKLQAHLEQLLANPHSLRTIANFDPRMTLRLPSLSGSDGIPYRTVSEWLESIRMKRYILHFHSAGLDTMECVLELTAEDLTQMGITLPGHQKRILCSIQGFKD

[6] = biological target: T3, Ephrin type-A receptor 1 (Homo sapiens); conditions: at 10 µM
[7] = biological target: Ephrin type-A receptor 2 (Homo sapiens) (UniProt P29317); conditions: at 1 µM
[8] = biological target: Ephrin type-A receptor 2 (Homo sapiens) (UniProt P29317); conditions: at 10 µM
[9] = biological target: T4, Ephrin type-A receptor 3 (Homo sapiens) (UniProt P29320); conditions: at 1 µM
T4 sequence (whole entry): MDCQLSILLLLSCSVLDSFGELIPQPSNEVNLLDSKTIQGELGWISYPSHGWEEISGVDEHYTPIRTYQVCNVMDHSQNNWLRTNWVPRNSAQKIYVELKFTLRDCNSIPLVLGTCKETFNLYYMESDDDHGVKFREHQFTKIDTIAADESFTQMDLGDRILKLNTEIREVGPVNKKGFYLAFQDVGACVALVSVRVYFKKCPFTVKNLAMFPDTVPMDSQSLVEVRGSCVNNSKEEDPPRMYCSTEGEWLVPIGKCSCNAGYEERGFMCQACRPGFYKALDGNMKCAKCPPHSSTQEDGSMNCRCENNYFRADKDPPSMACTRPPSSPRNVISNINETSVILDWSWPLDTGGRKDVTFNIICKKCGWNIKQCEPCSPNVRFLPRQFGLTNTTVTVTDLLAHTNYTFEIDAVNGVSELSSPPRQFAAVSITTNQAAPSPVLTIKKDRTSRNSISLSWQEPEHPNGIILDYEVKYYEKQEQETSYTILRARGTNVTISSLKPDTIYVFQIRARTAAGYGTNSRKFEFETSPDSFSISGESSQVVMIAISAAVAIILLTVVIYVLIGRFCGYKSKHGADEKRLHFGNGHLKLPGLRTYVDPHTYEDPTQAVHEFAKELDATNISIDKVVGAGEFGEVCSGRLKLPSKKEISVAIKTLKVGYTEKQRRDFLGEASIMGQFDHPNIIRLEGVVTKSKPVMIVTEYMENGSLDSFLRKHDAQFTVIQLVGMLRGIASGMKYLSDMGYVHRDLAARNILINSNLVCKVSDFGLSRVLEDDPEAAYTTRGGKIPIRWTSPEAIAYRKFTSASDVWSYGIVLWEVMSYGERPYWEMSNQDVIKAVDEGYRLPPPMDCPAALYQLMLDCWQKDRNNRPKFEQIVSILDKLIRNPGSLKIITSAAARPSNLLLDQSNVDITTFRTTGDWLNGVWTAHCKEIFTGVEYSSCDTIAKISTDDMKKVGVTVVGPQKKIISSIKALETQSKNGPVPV

[10] = biological target: T4, Ephrin type-A receptor 3 (Homo sapiens); conditions: at 10 µM
[11] = biological target: Ephrin type-A receptor 4 (Homo sapiens) (UniProt P54764); conditions: at 1 µM
[12] = biological target: Ephrin type-A receptor 5 (Homo sapiens) (UniProt P54756); conditions: at 1 µM
[13] = biological target: Ephrin type-A receptor 5 (Homo sapiens) (UniProt P54756); conditions: at 10 µM
[14] = biological target: Ephrin type-A receptor 7 (Homo sapiens) (UniProt Q15375); conditions: at 1 µM
[15] = biological target: Ephrin type-A receptor 7 (Homo sapiens) (UniProt Q15375); conditions: at 10 µM
[16] = biological target: T5, Ephrin type-A receptor 8 (Homo sapiens) (UniProt P29322); conditions: at 1 µM
T5 sequence (whole entry): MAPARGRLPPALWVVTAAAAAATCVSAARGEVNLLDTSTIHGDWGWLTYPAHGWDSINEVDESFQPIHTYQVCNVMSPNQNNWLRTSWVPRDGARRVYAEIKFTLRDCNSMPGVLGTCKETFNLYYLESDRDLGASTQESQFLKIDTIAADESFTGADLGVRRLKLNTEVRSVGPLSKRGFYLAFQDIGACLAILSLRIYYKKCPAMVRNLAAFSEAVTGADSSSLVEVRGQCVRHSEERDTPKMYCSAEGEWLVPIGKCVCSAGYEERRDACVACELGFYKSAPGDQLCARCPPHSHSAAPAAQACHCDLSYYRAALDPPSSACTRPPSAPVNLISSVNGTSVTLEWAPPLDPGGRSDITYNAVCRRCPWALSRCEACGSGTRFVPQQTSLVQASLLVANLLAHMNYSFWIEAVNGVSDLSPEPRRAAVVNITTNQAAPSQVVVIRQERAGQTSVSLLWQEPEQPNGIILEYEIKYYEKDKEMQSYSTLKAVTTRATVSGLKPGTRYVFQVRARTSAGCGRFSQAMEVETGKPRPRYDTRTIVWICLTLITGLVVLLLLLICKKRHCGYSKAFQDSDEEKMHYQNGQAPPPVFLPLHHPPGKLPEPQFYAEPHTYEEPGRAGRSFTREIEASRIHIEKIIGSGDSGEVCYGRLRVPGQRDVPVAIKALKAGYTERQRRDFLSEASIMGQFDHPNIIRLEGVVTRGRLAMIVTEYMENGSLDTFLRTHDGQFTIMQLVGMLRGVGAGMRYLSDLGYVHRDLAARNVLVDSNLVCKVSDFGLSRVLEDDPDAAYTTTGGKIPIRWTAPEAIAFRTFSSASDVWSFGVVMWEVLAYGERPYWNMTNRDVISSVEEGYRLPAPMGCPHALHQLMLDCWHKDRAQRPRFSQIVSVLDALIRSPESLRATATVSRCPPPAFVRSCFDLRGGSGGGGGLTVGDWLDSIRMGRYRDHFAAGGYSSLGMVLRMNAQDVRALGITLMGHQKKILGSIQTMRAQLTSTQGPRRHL

[17] = biological target: T5, Ephrin type-A receptor 8 (Homo sapiens); conditions: at 10 µM
[18] = biological target: T6, Ephrin type-B receptor 1 (Homo sapiens) (UniProt P54762); conditions: at 1 µM
T6 sequence (whole entry): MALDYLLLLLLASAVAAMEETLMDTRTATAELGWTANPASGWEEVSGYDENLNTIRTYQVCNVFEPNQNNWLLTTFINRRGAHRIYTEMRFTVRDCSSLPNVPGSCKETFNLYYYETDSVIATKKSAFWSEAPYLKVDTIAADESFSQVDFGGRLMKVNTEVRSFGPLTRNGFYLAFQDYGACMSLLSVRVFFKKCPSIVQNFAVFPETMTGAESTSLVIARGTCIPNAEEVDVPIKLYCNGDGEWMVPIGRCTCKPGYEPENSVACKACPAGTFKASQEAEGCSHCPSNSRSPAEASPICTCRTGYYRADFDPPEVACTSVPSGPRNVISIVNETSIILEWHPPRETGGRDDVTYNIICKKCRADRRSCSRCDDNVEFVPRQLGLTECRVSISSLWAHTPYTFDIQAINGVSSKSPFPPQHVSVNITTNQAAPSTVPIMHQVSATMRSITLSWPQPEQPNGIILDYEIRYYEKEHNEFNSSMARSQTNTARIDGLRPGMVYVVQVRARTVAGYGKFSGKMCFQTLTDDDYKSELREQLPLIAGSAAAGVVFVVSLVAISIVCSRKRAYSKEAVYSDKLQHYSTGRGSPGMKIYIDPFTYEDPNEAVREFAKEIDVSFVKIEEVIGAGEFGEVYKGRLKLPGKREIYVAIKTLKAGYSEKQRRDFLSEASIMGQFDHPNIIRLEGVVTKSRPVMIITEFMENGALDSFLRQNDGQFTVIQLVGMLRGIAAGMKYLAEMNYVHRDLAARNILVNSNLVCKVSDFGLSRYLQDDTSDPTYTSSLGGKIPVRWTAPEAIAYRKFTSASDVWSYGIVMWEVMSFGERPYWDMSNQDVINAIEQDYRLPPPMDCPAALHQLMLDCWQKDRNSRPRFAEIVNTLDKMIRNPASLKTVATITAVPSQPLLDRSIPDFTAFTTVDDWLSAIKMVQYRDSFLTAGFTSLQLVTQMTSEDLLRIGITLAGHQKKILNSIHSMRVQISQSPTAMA

[19] = biological target: Ephrin type-A receptor 4 (Homo sapiens) (UniProt P54764); conditions: at 10 µM

Ephrin type-A receptor 2 (Homo sapiens), sequence (P29317 whole entry): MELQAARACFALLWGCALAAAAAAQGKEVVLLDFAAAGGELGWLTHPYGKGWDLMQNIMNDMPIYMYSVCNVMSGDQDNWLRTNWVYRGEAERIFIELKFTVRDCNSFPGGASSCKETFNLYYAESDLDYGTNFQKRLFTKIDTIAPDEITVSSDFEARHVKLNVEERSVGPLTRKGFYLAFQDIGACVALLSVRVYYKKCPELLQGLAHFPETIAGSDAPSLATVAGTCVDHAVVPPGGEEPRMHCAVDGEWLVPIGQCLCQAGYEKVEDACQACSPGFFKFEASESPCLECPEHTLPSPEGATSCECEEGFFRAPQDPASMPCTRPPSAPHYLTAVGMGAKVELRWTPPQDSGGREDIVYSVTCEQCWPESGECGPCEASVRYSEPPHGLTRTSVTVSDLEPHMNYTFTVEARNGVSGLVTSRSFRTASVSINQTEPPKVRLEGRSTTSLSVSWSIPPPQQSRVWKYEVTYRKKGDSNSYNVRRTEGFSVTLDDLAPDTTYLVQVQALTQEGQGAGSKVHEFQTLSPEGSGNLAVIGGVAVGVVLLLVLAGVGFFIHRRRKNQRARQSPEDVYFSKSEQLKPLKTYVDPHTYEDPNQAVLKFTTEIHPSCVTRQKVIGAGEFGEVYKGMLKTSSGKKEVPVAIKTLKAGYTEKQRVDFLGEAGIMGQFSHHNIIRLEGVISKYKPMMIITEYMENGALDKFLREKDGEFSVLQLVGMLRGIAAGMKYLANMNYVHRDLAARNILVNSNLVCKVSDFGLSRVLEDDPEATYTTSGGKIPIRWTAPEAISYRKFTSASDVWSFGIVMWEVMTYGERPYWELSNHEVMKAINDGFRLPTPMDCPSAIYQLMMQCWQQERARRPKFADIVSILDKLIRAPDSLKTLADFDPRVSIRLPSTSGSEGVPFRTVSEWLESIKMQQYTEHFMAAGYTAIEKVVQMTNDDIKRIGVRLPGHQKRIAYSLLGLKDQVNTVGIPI
Ephrin type-A receptor 5 (Homo sapiens), sequence (P54756 whole entry): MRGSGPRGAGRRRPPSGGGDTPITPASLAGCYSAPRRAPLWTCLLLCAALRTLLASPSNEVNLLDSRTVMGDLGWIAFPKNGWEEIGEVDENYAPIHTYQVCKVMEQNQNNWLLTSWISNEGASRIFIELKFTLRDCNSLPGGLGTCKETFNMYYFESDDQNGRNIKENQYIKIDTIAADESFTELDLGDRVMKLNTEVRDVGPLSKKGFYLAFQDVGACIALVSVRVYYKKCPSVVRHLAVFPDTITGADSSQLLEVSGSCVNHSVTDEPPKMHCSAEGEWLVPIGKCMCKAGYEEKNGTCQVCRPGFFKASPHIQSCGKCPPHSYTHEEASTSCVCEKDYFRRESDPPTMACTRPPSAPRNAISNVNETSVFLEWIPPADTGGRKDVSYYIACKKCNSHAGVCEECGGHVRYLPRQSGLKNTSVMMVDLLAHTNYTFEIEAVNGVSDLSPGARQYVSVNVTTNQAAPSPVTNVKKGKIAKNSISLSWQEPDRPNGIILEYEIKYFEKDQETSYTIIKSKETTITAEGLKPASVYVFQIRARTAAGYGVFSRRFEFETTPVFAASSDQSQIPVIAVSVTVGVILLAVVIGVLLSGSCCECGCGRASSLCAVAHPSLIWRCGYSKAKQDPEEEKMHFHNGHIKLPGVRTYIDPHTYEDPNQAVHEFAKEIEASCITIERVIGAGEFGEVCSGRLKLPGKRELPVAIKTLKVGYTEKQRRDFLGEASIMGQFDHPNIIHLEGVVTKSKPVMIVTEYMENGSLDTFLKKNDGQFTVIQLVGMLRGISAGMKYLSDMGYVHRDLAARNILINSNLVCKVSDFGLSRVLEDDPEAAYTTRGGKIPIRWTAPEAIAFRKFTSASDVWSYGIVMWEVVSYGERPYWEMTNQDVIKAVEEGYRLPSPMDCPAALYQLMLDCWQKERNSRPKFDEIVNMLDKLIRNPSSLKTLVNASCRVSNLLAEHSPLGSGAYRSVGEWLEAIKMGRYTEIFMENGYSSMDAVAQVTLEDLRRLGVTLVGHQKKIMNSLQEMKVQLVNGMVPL
Ephrin type-A receptor 7 (Homo sapiens), sequence (Q15375 28-998 limits assumed): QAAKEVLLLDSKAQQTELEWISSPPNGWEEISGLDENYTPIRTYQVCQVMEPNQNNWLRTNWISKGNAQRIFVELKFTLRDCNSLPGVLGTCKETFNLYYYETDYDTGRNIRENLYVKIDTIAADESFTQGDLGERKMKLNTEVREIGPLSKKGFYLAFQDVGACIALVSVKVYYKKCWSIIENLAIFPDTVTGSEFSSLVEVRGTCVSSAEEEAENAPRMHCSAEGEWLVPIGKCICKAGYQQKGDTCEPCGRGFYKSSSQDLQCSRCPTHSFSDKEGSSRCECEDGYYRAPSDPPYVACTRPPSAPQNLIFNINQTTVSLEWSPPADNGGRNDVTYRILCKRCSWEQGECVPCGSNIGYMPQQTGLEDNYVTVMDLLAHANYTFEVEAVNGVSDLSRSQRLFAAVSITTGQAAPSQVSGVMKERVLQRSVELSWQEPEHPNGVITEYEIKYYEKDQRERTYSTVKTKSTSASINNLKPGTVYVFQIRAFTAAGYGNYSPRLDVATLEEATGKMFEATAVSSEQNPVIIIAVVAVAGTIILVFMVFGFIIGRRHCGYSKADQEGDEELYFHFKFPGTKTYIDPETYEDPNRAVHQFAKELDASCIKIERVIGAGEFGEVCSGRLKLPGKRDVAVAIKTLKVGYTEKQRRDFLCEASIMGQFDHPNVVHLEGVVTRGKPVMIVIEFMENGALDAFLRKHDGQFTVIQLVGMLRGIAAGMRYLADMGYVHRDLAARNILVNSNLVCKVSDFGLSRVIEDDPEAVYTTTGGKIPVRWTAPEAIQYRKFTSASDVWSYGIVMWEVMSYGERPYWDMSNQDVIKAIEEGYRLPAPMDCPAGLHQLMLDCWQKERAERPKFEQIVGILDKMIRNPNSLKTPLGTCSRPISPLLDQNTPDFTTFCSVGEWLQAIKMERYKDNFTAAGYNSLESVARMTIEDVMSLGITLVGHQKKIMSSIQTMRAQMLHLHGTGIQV
Ephrin type-A receptor 4 (Homo sapiens), sequence (P54764 whole entry): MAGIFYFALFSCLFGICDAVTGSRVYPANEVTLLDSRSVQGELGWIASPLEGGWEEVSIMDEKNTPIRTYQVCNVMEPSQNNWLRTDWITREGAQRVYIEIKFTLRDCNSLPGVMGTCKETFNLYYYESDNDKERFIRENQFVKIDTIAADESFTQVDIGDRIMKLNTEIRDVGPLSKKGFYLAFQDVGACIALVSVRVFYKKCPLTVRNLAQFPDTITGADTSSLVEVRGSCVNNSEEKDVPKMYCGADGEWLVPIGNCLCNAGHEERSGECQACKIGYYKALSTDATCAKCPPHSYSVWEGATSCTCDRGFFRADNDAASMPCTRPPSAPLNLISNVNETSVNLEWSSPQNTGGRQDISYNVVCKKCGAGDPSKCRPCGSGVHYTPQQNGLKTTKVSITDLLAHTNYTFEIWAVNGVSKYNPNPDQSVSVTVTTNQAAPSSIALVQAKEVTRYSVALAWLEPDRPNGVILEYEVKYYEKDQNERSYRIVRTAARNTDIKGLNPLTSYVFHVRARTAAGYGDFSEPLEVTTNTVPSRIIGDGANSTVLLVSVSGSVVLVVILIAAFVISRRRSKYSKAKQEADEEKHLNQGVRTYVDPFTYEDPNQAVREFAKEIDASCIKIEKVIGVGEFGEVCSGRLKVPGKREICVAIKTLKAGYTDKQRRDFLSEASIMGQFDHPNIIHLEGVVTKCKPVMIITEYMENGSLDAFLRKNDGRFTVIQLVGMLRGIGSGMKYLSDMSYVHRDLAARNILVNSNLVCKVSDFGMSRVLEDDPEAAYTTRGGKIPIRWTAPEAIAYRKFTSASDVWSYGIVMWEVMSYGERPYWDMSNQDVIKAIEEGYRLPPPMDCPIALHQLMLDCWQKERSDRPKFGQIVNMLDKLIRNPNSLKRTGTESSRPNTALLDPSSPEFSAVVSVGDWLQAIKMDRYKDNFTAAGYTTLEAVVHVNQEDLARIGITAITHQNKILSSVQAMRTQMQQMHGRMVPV

| SMILES | residual activity [1] [%] | residual activity [2] [%] | residual activity [3] [%] | residual activity [4] [%] | residual activity [5] [%] | residual activity [6] [%] | residual activity [7] [%] | residual activity [8] [%] | residual activity [9] [%] | residual activity [10] [%] | residual activity [11] [%] | residual activity [12] [%] | residual activity [13] [%] | residual activity [14] [%] | residual activity [15] [%] | residual activity [16] [%] | residual activity [17] [%] | residual activity [18] [%] | residual activity [19] [%] |
| --- | --- | --- | --- | --- | --- | --- | --- | --- | --- | --- | --- | --- | --- | --- | --- | --- | --- | --- | --- |
| CC(C)(C)c1cc(C=C(C#N)C#N)cc(Br)c1O | 147 | 100 | 107 | 101 | 115 | 130 | 107 | 104 | 122 | 106 | 113 | 107 | 97 | 109 | 102 | 117 | 99 | 106 | – |
| COc1cc2ncnc(Nc3ccc(OCc4ccccc4)cc3)c2cc1OC | 116 | 95 | 102 | 94 | 94 | 104 | 125 | 108 | 115 | 113 | 118 | 116 | 104 | 109 | 90 | 118 | 101 | 94 | 93 |
| O=C1c2ccccc2-c2nc3nnnn3nc21 | 108 | 114 | 101 | 100 | 100 | 123 | 107 | 116 | – | – | 115 | 115 | 124 | – | – | – | – | – | 102 |
| c1cc(-c2cnn3cc(-c4ccc(OCCN5CCCCC5)cc4)cnc23)ccn1 | 19 | 7 | 52 | 7 | 17 | 1 | 59 | 8 | 58 | 7 | – | – | – | – | 51 | – | – | 37 | 39 |
